The panel holds about 83,000 compounds, 20% with a hit somewhere; the sample as a whole holds those more often.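 Method: cells in 96-well plates; compound added at one concentration; 48 h incubation; percent growth measured; values under 10 scored active.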 Active and inactive are the calls of the source.
Assays:
Assay in all cases: NCI-60 one-dose screen, 48 h (100 = growth as untreated, 0 = no growth, -100 = all killed)
Settings in all cases: 10 µM unless noted
NCI-H23 lung = tested on: NCI-H23 lung
NCI-H226 lung = tested on: NCI-H226 lung
NCI-H322M lung = tested on: NCI-H322M lung
HOP-62 NSCLC = tested on: HOP-62 NSCLC
NCI-H460 lung = tested on: NCI-H460 lung
HOP-92 NSCLC = tested on: HOP-92 NSCLC
NCI-H522 lung = tested on: NCI-H522 lung
A549/ATCC NSCLC = tested on: A549/ATCC NSCLC
786-0 renal = tested on: 786-0 renal
COLO 205 colon = tested on: COLO 205 colon
DU-145 prostate = tested on: DU-145 prostate
K-562 leukemia = tested on: K-562 leukemia
MALME-3M melanoma = tested on: MALME-3M melanoma
MDA-MB-231 breast = tested on: MDA-MB-231 breast
RXF 393 renal = tested on: RXF 393 renal
SF-268 CNS = tested on: SF-268 CNS
SF-295 CNS = tested on: SF-295 CNS
SF-539 CNS = tested on: SF-539 CNS
UACC-257 melanoma = tested on: UACC-257 melanoma
M14 melanoma = tested on: M14 melanoma

Measured: growth

CN(C)c1ccc(O)c2c1CC1CC3C(N(C)C)C(=O)C(C(N)=O)=C(O)C3(O)C(=O)C1=C2O (stereo not given)
inactive: NCI-H23 lung 51.1% | NCI-H226 lung 71% | NCI-H322M lung 38.7% | HOP-62 NSCLC 55% | NCI-H460 lung 29.1% | HOP-92 NSCLC 21.7% | NCI-H522 lung 35.6% | A549/ATCC NSCLC 21.3% | 786-0 renal 45.3% | COLO 205 colon 56.3% | DU-145 prostate 49% | K-562 leukemia 45.2% | MALME-3M melanoma 46.8% | MDA-MB-231 breast 66.3% | RXF 393 renal 46.3% | SF-268 CNS 46.1% | SF-295 CNS 11.8% | SF-539 CNS 41.6% | UACC-257 melanoma 48.4% | M14 melanoma 42.1%

C=CC(C)C(C)(C)O (stereo not given)
inactive: NCI-H23 lung 108% | NCI-H226 lung 98.8% | NCI-H322M lung 98.3% | HOP-62 NSCLC 102% | NCI-H460 lung 102% | HOP-92 NSCLC 105% | NCI-H522 lung 94.4% | A549/ATCC NSCLC 94.6% | 786-0 renal 89.4% | COLO 205 colon 110% | DU-145 prostate 105% | K-562 leukemia 94% | MALME-3M melanoma 107% | MDA-MB-231 breast 103% | RXF 393 renal 105% | SF-268 CNS 95.3% | SF-295 CNS 102% | SF-539 CNS 105% | UACC-257 melanoma 109% | M14 melanoma 102%

Cc1ccc(S(N)(=O)=O)cc1Cl
inactive: NCI-H23 lung 111% | NCI-H226 lung 105% | NCI-H322M lung 121% | HOP-62 NSCLC 110% | NCI-H460 lung 113% | HOP-92 NSCLC 101% | NCI-H522 lung 98.6% | A549/ATCC NSCLC 92.9% | 786-0 renal 100% | COLO 205 colon 104% | DU-145 prostate 120% | K-562 leukemia 92.3% | MALME-3M melanoma 116% | MDA-MB-231 breast 98% | RXF 393 renal 125% | SF-268 CNS 108% | SF-295 CNS 113% | SF-539 CNS 106% | UACC-257 melanoma 109% | M14 melanoma 105%

CC(c1ccccc1)N(C)C (stereo not given)
inactive: NCI-H23 lung 110% | NCI-H226 lung 95.3% | NCI-H322M lung 92.3% | HOP-62 NSCLC 87.9% | NCI-H460 lung 107% | HOP-92 NSCLC 111% | NCI-H522 lung 98% | A549/ATCC NSCLC 106% | 786-0 renal 104% | COLO 205 colon 103% | DU-145 prostate 119% | K-562 leukemia 28% | MALME-3M melanoma 141% | MDA-MB-231 breast 99.1% | RXF 393 renal 124% | SF-268 CNS 108% | SF-295 CNS 131% | SF-539 CNS 103% | UACC-257 melanoma 116% | M14 melanoma 92.1%

CC1(C)CC(=O)C=C(N)C1
inactive: NCI-H23 lung 88.1% | NCI-H226 lung 103% | NCI-H322M lung 106% | HOP-62 NSCLC 103% | NCI-H460 lung 121% | HOP-92 NSCLC 109% | NCI-H522 lung 89.6% | A549/ATCC NSCLC 94.8% | 786-0 renal 106% | COLO 205 colon 134% | DU-145 prostate 128% | K-562 leukemia 146% | MALME-3M melanoma 155% | MDA-MB-231 breast 104% | RXF 393 renal 94.4% | SF-268 CNS 110% | SF-295 CNS 98.7% | SF-539 CNS 127% | UACC-257 melanoma 87.2% | M14 melanoma 102%

O=C1C=C[C@H](O)[C@@]2(CO)O[C@@H]12
inactive: NCI-H23 lung 93.1% | NCI-H226 lung 71.3% | NCI-H322M lung 114% | HOP-62 NSCLC 126% | NCI-H460 lung 121% | HOP-92 NSCLC 64.6% | A549/ATCC NSCLC 144% | 786-0 renal 102% | DU-145 prostate 95.6% | MALME-3M melanoma 77.7% | MDA-MB-231 breast 105% | RXF 393 renal 23.1% | SF-268 CNS 100% | SF-295 CNS 109% | SF-539 CNS 70.1% | UACC-257 melanoma 108% | M14 melanoma 85.9%
active: NCI-H522 lung -60.6% | COLO 205 colon 3.59% | K-562 leukemia 4.07%

OCC1OC(n2ccc3c2ncn2ncnc32)C(O)C1O (stereo not given)
inactive: NCI-H23 lung 35.8% | NCI-H226 lung 25.1% | NCI-H322M lung 38.4% | HOP-62 NSCLC 37.3% | NCI-H460 lung 26.5% | NCI-H522 lung 82.7% | A549/ATCC NSCLC 50.6% | 786-0 renal 31.9% | COLO 205 colon 35% | DU-145 prostate 16.9% | K-562 leukemia 18.4% | MALME-3M melanoma 83.7% | MDA-MB-231 breast 40.9% | RXF 393 renal 38.3% | SF-268 CNS 47.4% | SF-295 CNS 43.7% | SF-539 CNS 34.3% | UACC-257 melanoma 97.7% | M14 melanoma 51.3%
active: HOP-92 NSCLC -0.422%
